# Screening results from PubChem BioAssay.
# Sampled rows, rich in hits. Any-hit rate of the full collection: about 9.2%.
# SMN2 splice enh – enhancers of SMN2 splice variant expression | hit rate 2.8% among 210,000 | AID 1458 | HEK293 SMN2-luciferase splicing reporter, luminescence, 30-36 h | Potency, µM (series often up to 46.1 µM), without a hit: top-dose activity change, positive = activation, hits mostly activators; further: % of control where 0% means no effect; nearly all actives have a fitted effect of over 55% in size
#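 HEK293 cells carry an SMN2 minigene-luciferase reporter in which exon 7 inclusion puts luciferase in frame. Cells were seeded at 2000 cells/well, attached for 10-12 hours, then exposed to compounds for 30-36 hours at 37C before ONE-Glo luminescence.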
# FLuc counter – inhibits or activates purified firefly luciferase, miR-21 counter-screen | P08659 | purified FLuc, Km substrates, luminescence inhibition | Potency, µM (titrated, usually from 57.5 µM), inactives show at the top dose activity change, negative = inhibition, usual class: inhibitors | hit rate 6.9% among 360,000;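 further: plate controls were vehicle for no effect and reference inhibitor for full effect; nearly all actives have a fitted effect of over 55% in size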
# Target sequence (P08659 whole entry, looked up): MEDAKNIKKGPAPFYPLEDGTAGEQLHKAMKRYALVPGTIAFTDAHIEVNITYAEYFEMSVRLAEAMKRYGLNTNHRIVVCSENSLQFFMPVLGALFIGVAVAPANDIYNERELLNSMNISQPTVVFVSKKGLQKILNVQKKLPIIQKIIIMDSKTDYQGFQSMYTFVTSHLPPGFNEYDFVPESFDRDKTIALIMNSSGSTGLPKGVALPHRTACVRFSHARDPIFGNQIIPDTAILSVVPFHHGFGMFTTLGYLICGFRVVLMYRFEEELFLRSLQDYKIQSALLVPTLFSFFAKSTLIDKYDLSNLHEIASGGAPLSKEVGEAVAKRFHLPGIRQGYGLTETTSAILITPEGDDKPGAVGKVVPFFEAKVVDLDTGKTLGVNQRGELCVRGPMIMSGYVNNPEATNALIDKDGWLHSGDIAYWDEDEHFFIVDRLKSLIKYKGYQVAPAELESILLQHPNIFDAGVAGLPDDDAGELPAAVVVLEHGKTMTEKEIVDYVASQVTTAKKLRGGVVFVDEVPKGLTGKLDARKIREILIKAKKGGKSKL
#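 Purified P. pyralis luciferase (10nM final) with 10uM D-luciferin and 10uM ATP (Km levels) in 50mM Tris acetate pH 7.5, 10mM Mg acetate, 0.01% Tween-20, 0.05% BSA; qHTS 6-point titration, ~60 µM downward; luminescence read.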
# ELG1 genotox – genotoxicity induction in ELG1-luciferase HEK293T cells; HEK293T ELG1-luciferase reporter, luminescence, 16 h; Potency, µM (top dose mostly 46 µM), without a hit: top-dose activity change, positive = activation, actives largely listed as activators; hit rate 1.3% among 330,000; AID 504466; further: % of control where 0% means no effect; nearly all actives have a fitted effect of over 60% in size
#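 Genotoxicity was scored as increased ELG1-luciferase reporter signal, measured by ONE-Glo luminescence (30 min, room temperature). Compound or vehicle exposure of the HEK293T reporter cells lasted 16 hr at 37°C.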
# NPC1 prom act – activators of NPC1 promoter | Huh7 NPC1 promoter luciferase reporter, 24 h | Potency, µM (highest dose often 9.22 µM), for inactives: at the highest dose activation, hits mostly activators | hit rate 2.4% among 320,000; further: % of control where 0% means no effect; nearly all actives have a fitted effect of over 60% in size
#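 Luminescence from an NPC1 promoter-driven luciferase reporter in stably transfected Huh7 cells was measured after 24 h compound treatment at 37 °C, followed by 10 min ambient incubation with luciferase detection reagent.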
# ELG1 repair inh – inhibitors of ELG1-dependent DNA repair in HEK293T cells. HEK293T ELG1-luciferase reporter, luminescence, 16 h; DNA damage induced by 5-fluorouridine. Potency, µM (highest dose often 46.1 µM), without a hit: at the highest dose activity change, negative = inhibition, actives largely listed as inhibitors. hit rate 2.3% among 330,000; further: on the % scale 0 is the no-effect control and ±100 the full control effect; nearly all actives have a fitted effect of over 55% in size
#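 5-Fluorouridine DNA damage + compound/DMSO, 2,000 cells/well, 16 h, 37 °C/5% CO2. ONE-Glo, 30 min RT, luminescence. Readout = decrease in reporter signal.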
# Rab9 promoter act – activates the Rab9 promoter | Huh7 Rab9 promoter-luciferase reporter, luminescence, 24 h | Potency, µM (titrated, usually from 9.22 µM), inactives show at the top dose activation, negative = inhibition, usual class: activators | hit rate 2.8% among 320,000 | AID 485297; further: % of control where 0% means no effect; nearly all actives have a fitted effect of over 60% in size
#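 Luminescence from Amplite-detected luciferase (10 minutes, ambient) reports Rab9 promoter activation. Before that, stable Rab9-luciferase Huh7 cells (1500/well, reduced-serum OP-MEM I plus 10% FBS) were exposed to compound for 24 hours at 37C.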
# * hit, by the source's call; ? = inconclusive; nt = no result shown. The call rests on the fitted dose curve; in most records, active means well fitted curve in the direction sought with a large enough effect; inconclusive means small, poorly fitted or top-dose-only effect, or another doubt; inactive means no such curve, though single readings can be large; an effect the other way counts as inactive or inconclusive. Potency means the concentration at half of the fitted maximal effect.
SMILES,SMN2 splice enh,FLuc counter,ELG1 genotox,NPC1 prom act,ELG1 repair inh,Rab9 promoter act
CCOc1ccc(NC(=O)c2sccc2-n2cccc2)cc1,nt,-16.7%,0.4%,4.0%,2.2%,7.8%
COc1ccccc1CNC(=O)C1CC2Cn3c(nc4cc(C)c(C)cc43)C2N1C (stereo unspecified),nt,-0.6%,-1.0%,2.9%,9.7%,-3.4%
CC(C)C(NS(=O)(=O)c1ccccc1)C(=O)N1CCN(C(=O)c2ccco2)CC1 (stereo unspecified),nt,0.1%,8.6%,1.4%,4.5%,0.4%
CCS(=O)(=O)c1nc(S(=O)(=O)c2ccc(Cl)cc2)c(N2CCN(C)CC2)s1,nt,1.2%,-4.8%,3.7%,9.2%,7.4%
CCOC(=O)C(=O)Nc1cc(C)on1,nt,1.69µM*,?,2.82µM*,?,1.58µM*
CC1CCCN(C(=S)Nc2ccc(F)cc2)C1 (stereo unspecified),0.1%,-18.5%,-5.0%,-1.1%,-14.2%,3.4%
CCCn1c(=O)n(C)c(=O)c2c(SCC(=O)NCc3ccco3)nc(C3CC3)nc21,2.8%,7.8%,-4.8%,-4.6%,?,-2.4%
Cc1ccc(OCc2cc(C(=O)N3CCN(c4ccccc4)CC3)no2)cc1C,nt,6.01µM*,3.66µM*,2.51µM*,?,2µM*
Cc1cc(NC(=O)c2sc3ccccc3c2O)no1,nt,9.53µM*,10.3µM*,1.58µM*,?,3.16µM*
Cc1nc2ccccc2n1CC(=O)NC1CCCCCC1,nt,-1.5%,-7.6%,-1.8%,14.6µM*,-17.9%
COc1ccc(C2=NOC(Cn3nc(-c4ccccc4)cc3C(=O)NCc3cccs3)C2)cc1 (stereo unspecified),nt,nt,-5.0%,nt,11.6µM*,nt
COc1ccc(NC(=O)Nc2cccc3c2O[C@@H](CN(C)CC2CCCCC2)[C@@H](C)CN([C@H](C)CO)C3=O)cc1,nt,nt,0.5%,nt,0.0%,nt
Cc1ccc(NC(=O)c2ccc3c(c2)OCCO3)cc1S(=O)(=O)Nc1cccc(Cl)c1,nt,16.9µM*,-4.4%,12.7%,?,15.8%
O=C(Nc1ccccc1)C1=C[C@@H](C2CC2)C[C@@H](OCc2ccc(CO)cc2)O1,nt,10.7µM*,9.8%,11.0%,0.1%,18.0%
O=C(O)c1cccc(N/N=C/c2ccc(-c3ccccc3)cc2)c1,0.199µM*,0.0757µM*,0.146µM*,0.0251µM*,?,0.0282µM*
COC(=O)c1ccc(CSC2=NCCS2)cc1,17.8µM*,?,?,?,?,?
COc1ccc(CNC(=O)CSc2nc3ccc(N)cc3s2)cc1,0.5%,?,0.5%,-0.9%,13.0%,18.0%
COc1ccc(-c2nc(CSc3nncn4c3cc3oc(C)cc34)c(C)o2)cc1,nt,-2.2%,nt,nt,nt,nt
CCCCn1c(NS(=O)(=O)c2ccccc2)c(S(=O)(=O)c2ccc(C)cc2)c2nc3ccccc3nc21,-33.2%,3.8%,-10.9%,-1.9%,18.4µM*,-6.6%
COc1ccc(-n2ncc3c(=O)n(CC(=O)NC(C)C)cnc32)cc1,nt,-1.8%,-4.4%,7.3%,-9.3%,-1.6%
CCN(CC)C(=O)CSC(=Nc1ccccc1F)NC#N,14.1µM*,-1.6%,?,?,?,3.98µM*
O=C(N/N=C/c1cccc([N+](=O)[O-])c1O)c1cccs1,-63.4%,13.5µM*,0.2%,-5.6%,-9.1%,-1.3%
CCC(CC)C(=O)Nc1ccc2nc(SCC(=O)N3c4ccccc4CC3C)sc2c1 (stereo unspecified),nt,-1.0%,nt,nt,nt,nt
CCOC(=O)c1csc(NC(=O)c2cc(=O)c3ccccc3o2)n1,23.2%,15.1µM*,10.1%,15.6%,?,?
CCOc1ccc(Br)cc1C(=O)N/N=C/c1c[nH]c2ccccc12,nt,2.0%,-0.7%,0.6%,-20.7%,-3.9%
SMILES,SMN2 splice enh,FLuc counter,ELG1 genotox,NPC1 prom act,ELG1 repair inh,Rab9 promoter act
COc1ccc(CCNC(=O)C(=O)NCC2OCCN2S(=O)(=O)c2ccc(Cl)cc2)cc1OC (stereo unspecified),nt,-0.5%,-0.8%,-11.1%,?,-7.1%
COc1ccc(CNC(=O)CSc2ncc3c(n2)-c2ccc(Cl)cc2N(Cc2ccc(F)cc2)S3(=O)=O)cc1OC,nt,-0.1%,nt,nt,nt,nt
Cn1c(NCc2ccccc2)nc2c1c(=O)n(Cc1ccccc1)c(=O)n2C,-17.0%,7.4%,-6.3%,-2.1%,?,-5.2%
COc1ccc(OCCCC(=O)OCC(=O)NNC(=O)c2ccc([N+](=O)[O-])cc2)cc1,nt,-2.2%,0.2%,0.1%,?,-0.1%
O=C(Cc1ccccc1)Nc1cccc(-c2nnc(-c3ccco3)o2)c1,6.8%,-17.3%,-0.4%,0.3%,?,4.7%
Cc1csc(NC(=O)c2cc3c(s2)-c2ccccc2OC3)n1,?,?,16.7%,3.55µM*,?,?
O=C(Nc1cccn(Cc2c(Cl)cccc2Cl)c1=O)C1CC1,-9.6%,-12.1%,-12.4%,-3.5%,?,1.9%
O=C(Nc1cccc(F)c1)c1ccc(-c2ccccc2C(F)(F)F)o1,0.1%,?,8.6%,-3.9%,23.6%,3.2%
O=C(Cn1cc(C(F)(F)F)cc(Cl)c1=O)Nc1ccc(N2CCOCC2)cc1,5.7%,-5.1%,-2.1%,-5.7%,18.0%,2.0%
CCOC(=O)c1c(C)[nH]c(CCC(=O)NCc2cccc(C)c2)c1C,nt,-3.0%,nt,nt,nt,nt
Cc1ccc(S(=O)(=O)c2cn(CC(=O)Nc3ccc4c(c3)OCO4)c3ccccc3c2=O)cc1,12.5%,5.5%,nt,nt,nt,nt
CCC(=O)Nc1ccc(-c2cc3ccccc3oc2=O)cc1,8.91µM*,7.57µM*,3.66µM*,?,?,?
Cc1ccc(OCc2ccc(C(=O)N3CCOCC3)cc2)cc1C,11.2µM*,6.75µM*,?,3.55µM*,?,1.41µM*
COc1c(/C=N/NC(=O)[C@H]2C[C@@H]2c2ccccc2)c(CCN(C)C(C)=O)cc2c1OCO2,nt,-14.5%,-1.7%,-3.9%,13µM*,-2.0%
COc1ccc(-c2csc(N3C(=O)CNC3=S)n2)cc1,1.26µM*,0.849µM*,3.26µM*,0.562µM*,?,0.501µM*
CC(C)c1ccc(Nc2c(-c3ccsc3)nc3ccc(Cl)cn23)cc1,0.3%,-4.6%,nt,nt,nt,nt
CN1CCN(NC(=O)c2cn(-c3ccccc3)nc2-c2cccs2)CC1,-6.3%,?,1.9%,0.2%,24.5%,3.3%
CCOc1ccc(/C=C/C(=O)c2ccc(-c3ccccc3)cc2)cc1,-20.4%,-8.3%,-4.6%,1.6%,2.8%,-4.6%
Cc1ccc(-n2ncc3c(=O)n(CC(=O)N4CCCc5ccccc54)cnc32)cc1C,-52.6%,3.8%,-6.5%,1.0%,23.1µM*,-0.2%
